Experimental data published in PubChem BioAssay AID504660 (National Center for Advancing Translational Sciences (NCATS), 2011).
“And” between values parts separate entries of the source, which are not always exact repeats. Identical values can stand only once. Out of some 360,000 compounds screened, about 3,700 (1%) were called active. No stated cut-off is given here; in the data, active means activation above about 30%; inactive means the rest. The sample as a whole holds a higher share of actives than the screen did. The source holds several records for some structures; these can differ, active in one and inactive in another.

The molecules below were run against D(1A) dopamine receptor (Homo sapiens) (UniProt P21728) (assay: Allosteric Agonists of the Human D1 Dopamine Receptor: qHTS). Conditions: HEK293 T-REx D1 cells, calcium flux, agonist mode; at 2 µM; stronger effect = higher value.
Chain of D(1A) dopamine receptor (Homo sapiens) (P21728 whole entry, looked up): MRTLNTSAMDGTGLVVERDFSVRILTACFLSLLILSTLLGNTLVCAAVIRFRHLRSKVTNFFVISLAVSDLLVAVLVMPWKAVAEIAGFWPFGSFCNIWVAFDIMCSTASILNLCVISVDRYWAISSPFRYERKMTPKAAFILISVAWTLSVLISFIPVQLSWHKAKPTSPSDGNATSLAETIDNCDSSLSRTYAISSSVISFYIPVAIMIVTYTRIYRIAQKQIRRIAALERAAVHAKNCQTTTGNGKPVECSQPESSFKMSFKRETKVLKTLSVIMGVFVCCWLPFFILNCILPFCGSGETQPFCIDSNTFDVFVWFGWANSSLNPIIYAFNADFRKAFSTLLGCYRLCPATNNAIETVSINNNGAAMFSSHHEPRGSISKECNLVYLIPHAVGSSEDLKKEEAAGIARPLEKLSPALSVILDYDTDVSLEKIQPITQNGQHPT
In short: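 Tetracycline-induced HEK293 TREx D1 cells, force-coupled to calcium signalling, were dye-loaded with a no-wash calcium kit. Compound was pin-added after a 10 s baseline. Fluorescence was read kinetically at 1 cycle/s for 180 s, with calcium rises flagged as agonism.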
Further: 0% is about no effect.

Structure (SMILES)	activation
CN1CCN(C2(CNC(=O)COc3ccc(C(C)(C)C)cc3)CCCCC2)CC1	42.8% (active)
Cn1c(=O)c2c(SCC(=O)N3CCc4ccccc43)nc(-c3ccc(Cl)cc3)nc2n(C)c1=O	0.75% (inactive)
CCOC(=O)c1ccc(NC(=O)C2CCN(S(=O)(=O)c3ccc4c(c3)CCCC(=O)N4)CC2)cc1	-0.195% (inactive)
COc1cc(NC(=O)NCC2CCN(Cc3ccc(C)cc3)CC2)cc(OC)c1OC	2.18% (inactive) and 0.967% (inactive)
CC(C)(C)N(Cc1ccccc1)C(=O)c1ccncc1	-0.455% (inactive)
Cc1ccc(Cl)cc1NC(=O)/C(C#N)=C\c1cn(Cc2ccc(F)cc2)c2ccccc12	6.19% (inactive)
Cc1cccc(N2CCN(C(=O)CCSCc3ccccc3F)CC2)c1C	1.3% (inactive)
CC(=O)N1CCc2cc(Br)cc(S(=O)(=O)CCC(=O)NCCc3ccc(Cl)cc3)c21	1.1% (inactive)
Cc1nn(-c2ccc(N3CCCCC3)nn2)c(C)c1CCC(=O)NCc1ccccc1F	-0.954% (inactive)
CC(C)CCn1cnc2c1c(=O)n(CC(=O)NC(N)=O)c(=O)n2Cc1ccccc1	1.24% (inactive)
Cc1ccc(C)n1-c1nnc(N2CCC(C(=O)NCc3ccc(F)cc3)CC2)s1	2.04% (inactive)
O=C1C(F)N([S+](=O)([O-])c2ccc3c(c2)OCCO3)CCN1[S+](=O)([O-])c1c(F)cccc1F (stereo unspecified)	-0.431% (inactive)
CC(=O)NC(=S)NNC(=O)c1ccc(Br)cc1	0.645% (inactive)
CCCCCOc1ccc(CSC2=NCCN2)cc1[N+](=O)[O-]	42.9% (active)
Cn1c(=O)c2c(nc(SCC(=O)Nc3ccc(F)cc3)n2Cc2ccc(Cl)cc2)n(C)c1=O	-0.966% (inactive)
N=c1n(CCc2ccccc2)c2ccccc2n1Cc1ccccc1F	100% (active)
CCCn1c2ccccc2c2cnn(CC(=O)N(C)c3ccccc3CC)c(=O)c21	0.732% (inactive)
Cc1ccc(-c2nc3cccc(C)n3c2Nc2ccc3c(c2)OCCO3)cc1	-0.166% (inactive)
CN(Cc1nc2ccccc2c(=O)[nH]1)Cc1cc(=O)oc2ccc3ccccc3c12	-0.344% (inactive)

Structure (SMILES)	activation
O=S(=O)(NCC1CC1)c1ccc(F)c(Cl)c1	0.965% (inactive)
Cc1onc(-c2ccccc2)c1C(=O)NNC(=S)NC(=O)c1ccc(F)cc1	61.1% (active)
CCCCN(CC)C(=O)c1c[nH]c2ccc(S(=O)(=O)Nc3cccc(OC)c3)cc2c1=O	1.98% (inactive)
Cc1ccccc1CN1C(=O)c2ccccc2Sc2ccc(C(=O)NCCCN3CCOCC3)cc21	16.6% (inactive) and 53.8% (active)
CCc1ccc(NC(=O)Cn2nnc(C(=O)NCc3ccc4c(c3)OCO4)c2N)cc1	0.807% (inactive)
Cc1ccc(-c2nn(CCC(=O)Nc3ccc(OC(F)(F)F)cc3)c(=O)c3ccccc23)cc1	1.41% (inactive)
COc1cc(N2CCCC2)c(OC)cc1/C=C(/C#N)c1cccc(Br)c1	34.6% (active)
Cc1cc(C)cc(NS(=O)(=O)c2ccc(-c3cc(C)no3)s2)c1	1.79% (inactive)
Cc1cc(C)c2oc(-c3cccc(NC(=O)c4cccc(F)c4)c3C)nc2c1	1.24% (inactive)
COc1ccccc1-c1noc(-c2ccc(NCc3ccccc3)c([N+](=O)[O-])c2)n1	-1.19% (inactive)
Cc1ccc(C2(C)NC(=O)N(CC(=O)Nc3ccccc3C(=O)N3CCCCC3)C2=O)cc1 (stereo unspecified)	10.7% (inactive)
CCOc1ccc(N(Cc2ccccc2)C(=O)c2nc(S(C)(=O)=O)ncc2Cl)cc1	1.14% (inactive)
Cc1ccc2sc(N(Cc3cccnc3)C(=O)C3COc4ccccc4O3)nc2c1C (stereo unspecified)	20.1% (inactive)
CN(c1ccccc1)S(=O)(=O)c1cccc(C(=O)NNC(=O)c2ccncc2)c1	0.604% (inactive)
COc1cccc(CNCCSc2nnnn2C)c1OCc1ccccc1Cl	4.2% (inactive)
CCCCc1nn2c(=O)cc(COC(=O)c3ccc(NC(=O)c4ccccc4C)cc3)nc2s1	4.38% (inactive)
Cc1cc(C)c(-c2n[nH]c3c2C(c2ccccc2F)N(CCO)C3=O)c(O)c1 (stereo unspecified)	-0.0969% (inactive)
CCCN1C(=O)C(Cc2nc3ccccc3c(=O)n2-c2ccccc2)c2cc(C)ccc21 (stereo unspecified)	5.26% (inactive) and 5.84% (inactive)
O=C(c1cc(COc2ccc(F)cc2F)on1)N1CCOCC1	2.85% (inactive)

Structure (SMILES)	activation
O=C1CCCc2cc(S(=O)(=O)N3CCCC(C(=O)NCc4ccccc4)C3)ccc2N1 (stereo unspecified)	1.11% (inactive)
CCOc1ccccc1C(=O)NC1(C(F)(F)F)C(=O)Nc2c1c(=O)[nH]c(=O)n2-c1ccc(F)cc1 (stereo unspecified)	0.807% (inactive)
COc1ccc(CCNc2nc(-c3ccc(Cl)cc3)cc(C(F)(F)F)n2)cc1OC	7.69% (inactive)
CN1CCOc2cc(S(=O)(=O)N3CCN(S(=O)(=O)c4c(F)cccc4F)CC3)cnc21	1.83% (inactive)
Cc1ccc2ccc3c(c2n1)NS(=O)(=O)c1ccccc1-3	-0.466% (inactive)
CCc1cccc(NC(=O)CN(c2ccc(C)c(C)c2)S(=O)(=O)c2ccsc2C(=O)OC)c1	3.48% (inactive)
COc1cc(-c2cc3n(C)c(C)c(CCC(=O)Nc4ccc(F)cc4)c(=O)n3n2)cc(OC)c1OC	0.314% (inactive)
CCOc1ccc(CN2CCN(Cc3c[nH]c4ccccc34)CC2)cc1	33.4% (active)
Cc1ccc(Cl)cc1N1CCN(C(=O)c2cccn3c(=O)c4cc(Cl)ccc4nc23)CC1	2.28% (inactive)
O=C(CSc1nc2ccccc2nc1Cc1ccccc1)N1CCCCC1	4.62% (inactive)
O=C(O)c1c(CNCc2cccc(F)c2)c2ccccc2n1Cc1ccccc1	-1.09% (inactive)
Cc1ccc(S(=O)(=O)N2[C@@H](c3cccc(Cl)c3)C(C(=O)O)=CC[C@H]2c2ccc(Cl)c(Cl)c2)cc1	43.2% (active)
CSCCC(NC(=O)COc1ccccc1)C(=O)OCC(=O)c1cc2ccccc2o1 (stereo unspecified)	5.5% (inactive)
O=C1NC(=O)C2C1C(c1ccc([N+](=O)[O-])cc1)=NN2Cc1ccccc1 (stereo unspecified)	44.8% (active)
CC(NC(=S)Nc1ccc(OC(F)F)cc1)c1ccc(F)cc1 (stereo unspecified)	41.7% (active)
COc1ccccc1CNC(=O)CCn1c(=O)c2ccccc2n(CC(=O)Nc2ccc(Br)cc2F)c1=O	0.0005% (inactive)
CC(=O)c1ccc(NC(=O)c2nc(-c3ccc(C)cc3)n3c2CCCCC3)cc1	2.3% (inactive)
CCN(CC)C(=O)CSc1nc2cc3c(cc2c(=O)n1CCCC(=O)NCc1ccc2c(c1)OCO2)OCO3	0.699% (inactive)
